Source: PubChem
KCNH2 3.1 inh: blocks the human KCNH2 3.1 channel isoform | U2OS KCNH2 3.1, thallium flux FluxOr; stronger effect = lower value | activity change, % (tested at about 1.8 µM) | 340,000 compounds, 0.95% hits;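 active = maximum activity change below -70%; inconclusive = maximum activity change from -70% to -50%; inactive = maximum activity change above -50%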;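 note: thallium influx rate constant from kinetic fluorescence after stimulation buffer; % is set by controls: 0 for no effect and ±100 for the full control effect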
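Thallium flux via FluxOr fluorescence (Red40 quencher, 45 min loading) in U2OS cells virally expressing the KCNH2 3.1 isoform (1.77 x 10^8 /mL virus, overnight at 37 C). Rate constants from 2-min kinetic reads post-stimulation, normalised to positive and negative controls.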
p53 reactivation: re-activators of mutant p53 | H1299 p53-A138V BP100-luciferase reporter, luminescence, 24 h | Potency, µM (top dose mostly 92.2 µM), for the others: top-dose activity change, positive = activation, hits mostly activators | 320,000 compounds, 0.063% hits; active = well fitted activation curve with a large enough effect; inconclusive = small, poorly fitted or top-dose-only effect; inactive = no such curve, though single readings can be large or run the other way; note: potency is the fitted concentration of half-maximal effect; % of control where 0% means no effect; nearly all actives have a fitted effect of over 45% in size
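p53-null H1299 cells stably carrying temperature-sensitive p53-A138V and a BP100-luciferase reporter were pinned with compounds (4-point, 1:5 series) and held 24 hrs at 37 deg C. Luminescence was read 10 min after detection reagent.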
TRPV1 PAM: enhances activation of the human vanilloid receptor TRPV1. Q8NER1. TRPV1-expressing cells, Fluo-8 calcium influx, capsaicin EC20 potentiation. potentiation, % at 8.33 µM. 320,000 compounds, 0.02% hits. AID 540277; in the data active = potentiation above about 80%; inconclusive = between about 30% and that limit; note: 0% is about no effect
Target sequence (Q8NER1 whole entry, looked up): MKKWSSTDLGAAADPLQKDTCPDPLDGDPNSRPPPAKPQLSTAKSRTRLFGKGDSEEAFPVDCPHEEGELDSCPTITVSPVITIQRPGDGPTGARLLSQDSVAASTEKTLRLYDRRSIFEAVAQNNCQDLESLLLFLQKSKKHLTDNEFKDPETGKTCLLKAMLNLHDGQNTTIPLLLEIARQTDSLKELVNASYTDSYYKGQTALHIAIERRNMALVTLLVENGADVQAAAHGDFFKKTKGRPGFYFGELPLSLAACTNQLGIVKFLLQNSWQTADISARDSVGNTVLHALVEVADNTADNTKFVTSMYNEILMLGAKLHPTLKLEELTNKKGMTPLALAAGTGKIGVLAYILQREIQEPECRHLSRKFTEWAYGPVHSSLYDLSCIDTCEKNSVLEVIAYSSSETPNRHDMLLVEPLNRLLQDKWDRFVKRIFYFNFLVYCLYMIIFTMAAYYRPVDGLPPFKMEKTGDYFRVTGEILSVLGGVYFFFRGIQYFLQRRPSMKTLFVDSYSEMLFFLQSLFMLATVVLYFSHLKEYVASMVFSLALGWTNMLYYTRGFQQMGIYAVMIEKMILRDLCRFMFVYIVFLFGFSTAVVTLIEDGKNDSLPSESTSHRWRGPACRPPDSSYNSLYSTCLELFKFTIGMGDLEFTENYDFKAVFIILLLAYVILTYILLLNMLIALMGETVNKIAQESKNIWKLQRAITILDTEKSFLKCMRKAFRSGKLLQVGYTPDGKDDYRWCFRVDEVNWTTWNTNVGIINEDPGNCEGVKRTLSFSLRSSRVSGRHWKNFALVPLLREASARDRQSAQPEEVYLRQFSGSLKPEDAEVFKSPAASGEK
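TRPV1-expressing cells were cultured overnight at 35.5C and loaded with Fluo-8 calcium dye for 40 to 90 min at room temperature. After a 10 s baseline, compound was added and calcium influx was read kinetically for 3 min (ex 480/em 520 nm).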
hERG WT inh: KCNH2 (human, wildtype) channel inhibition; Q12809; U2OS, BacMam KCNH2, thallium flux FluxOr; stronger effect = lower value; activity change, % at 1.84 µM; 340,000 compounds, 0.37% hits; AID 720551;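 active = maximum activity change below -70%; inconclusive = maximum activity change between -70% and -50%; inactive = maximum activity change above -50%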; note: % is set by controls: 0 for no effect and ±100 for the full control effect
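U2OS cells transduced with wild-type KCNH2 virus are loaded with FluxOr dye for 45 min, and thallium flux is measured in kinetic reads before and after stimulation buffer. Rate constants are normalized to DMSO controls.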
ClpP mod: qHTS Assay for Activators of ClpP. purified B. subtilis ClpP, FRET peptide cleavage, 20 min. 340,000 compounds, 1.9% hits. ATP-dependent Clp protease proteolytic subunit (Bacillus subtilis (strain 168)), P80244. AID 651965, 2013. Potency, µM (highest dose often 57.5 µM), without a hit: top-dose activity change, negative = active; active = well fitted falling curve with a large enough effect; inconclusive = small, poorly fitted or top-dose-only effect; inactive = no such curve, though single readings can be large or run the other way; note: potency is the fitted concentration of half-maximal effect; the source files actives as falling curves though it sought activators and does not explain the sign; nearly all actives have a fitted effect of over 65% in size
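Purified B. subtilis ClpP, 10 microg/mL final in Tris/HCl pH8 with KCl, BSA, glycerol and Tween-20, cleaved an Abz/nitrotyrosine-quenched decapeptide. Fluorescence (ex 320, em 430) was read at 0 and 20 min at room temperature. Delta was normalized to 5.8 microM ADEP and DMSO/no-enzyme controls.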
TRPV1 ag: agonists of human vanilloid receptor 1 (TRPV1); Q8NER1; TRPV1-expressing cells, Fluo-8 calcium influx, agonist mode; activation, % at 8.33 µM; 320,000 compounds, 0.19% hits; AID 540275; in the data active = activation above about 80%; inconclusive = between about 30% and that limit; note: 0% is about no effect
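Cells expressing TRPV1 were dye-loaded with Fluo-8 and read kinetically: 10 s baseline, 3 min after compound (agonist portion), then 2 min after EC20 capsaicin (allosteric enhancer portion). Calcium-bound dye fluorescence at 480/520 nm.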
* = called active by the depositor; ? = inconclusive; / = no result shown. Shown are actives, neighbours in structure and some others; about 2.6% of the full set was active somewhere.

SMILES | KCNH2 3.1 inh | p53 reactivation | TRPV1 PAM | hERG WT inh | ClpP mod | TRPV1 ag
Fc1ccc(-c2nc3c(-c4ccc(F)cc4)cnn3cc2CCN2CCOCC2)cc1 | 3 | -4% | 3 | 4 | -1% | 0
CCN1CCOC(=O)C1CC(=O)Nc1cc(C)cc(C)c1 (configuration not stated) | / | / | / | / | 1% | /
O=C(O)C1C2C=CC(O2)C1C(=O)NCc1ccc(Cl)cc1 (configuration not stated) | -11 | 13% | -14 | 19 | 35µM* | -2
COc1ccc(C2NCCC3(O)CCCCC23)c(OC)c1OC (configuration not stated) | 2 | -5% | 4 | -296* | 1% | 4
CCNC(=O)C1(C)CCCN(Cc2cccc3ccccc23)C1 (configuration not stated) | / | / | / | / | -4% | /
COc1ccc(S(=O)(=O)NCc2ccc3c(c2)CCN3C(=O)c2ccc(C)cc2)cc1Cl | / | / | / | / | -1% | /
N#CC1=C(N)N(c2ccccc2)C(c2ccccc2)C1(C#N)C#N (configuration not stated) | 20 | -3% | -5 | -15 | 10µM* | -3
COC(=O)C1C(=O)N(S(=O)(=O)c2ccc([N+](=O)[O-])cc2)c2ccccc21 (configuration not stated) | / | / | / | / | -3% | /
COc1cc(C(=O)N(CCc2ccccc2)C2=CC3CCC(C2)N3C)cc(OC)c1OC (configuration not stated) | 1 | -2% | 13 | 1 | 1% | 1
O=[N+]([O-])c1ccc(N2CCN(C(=S)NC3CCCCC3)CC2)cc1 | -72* | -5% | 1 | -23 | -2% | 1
O=C(CCCn1c2ccccc2c(=O)c2ccccc21)Nc1ccc(F)cc1Cl | / | / | / | / | 4% | /
O=C(Oc1csc(=S)n1C(=O)c1ccccc1)c1ccccc1 | 0 | -3% | 8 | 0 | 8.9µM* | 1
CCCCNC(=O)Nc1nnc(-c2ccccc2)o1 | -4 | 0% | 6 | -2 | 14µM* | -4
COC(=O)C(NC(=O)c1ccccc1C)(Nc1ncc(S(=O)(=O)c2ccc([N+](=O)[O-])cc2)s1)C(F)(F)F (configuration not stated) | -1 | 8% | 8 | -1 | 0% | 2
Cc1cccc(CSc2cn(CC(=O)N3CCOCC3)c3ccccc23)c1 | -4 | ? | -12 | 3 | -1% | 17
COC(=O)c1oc2ccc(OC)cc2c1N | -7 | ? | 22 | -4 | 16µM* | -4
O=C(Nc1ccc2c(c1)C(=O)N(C1CCCCC1)C2=O)C1CCCO1 (configuration not stated) | 12 | 11% | -20 | -13 | 32µM* | ?
O=C(NCc1ccco1)c1ccc2sc([C@H]3C[C@H](O)[C@@H](CO)O3)nc2c1 | / | / | / | / | -2% | /
COc1ccc(NC(=O)CN(C)C(=O)c2cc(-c3ccc(Cl)cc3)nc3ccccc23)cc1 | 4 | -4% | 9 | 6 | -2% | 4
OCC1(CCc2ccccc2)CCN(C/C=C/c2ccccc2)CC1 | -107* | / | 1 | -135* | 1% | 1
COc1ccc(NC(=O)CCc2nnc3n(C)c(=O)c4sccc4n23)cc1 | / | / | / | / | 2% | /
CCOc1ccc(NC(=O)CSc2nc3ccsc3c(=O)n2CCC(C)C)cc1 | / | / | / | / | 0% | /
CN1CCC(N(C)CC(=O)Nc2cccc(Oc3ccccc3)c2)CC1 | -95* | 1% | 2 | -2 | 2% | 0
CCc1ccc(NC(=O)CSc2ncc(S(=O)(=O)c3cc(C)ccc3C)c(=O)[nH]2)cc1 | / | / | / | / | 1% | /
COc1ccc(CNC(=O)c2cc3sccc3n2Cc2ccc(C)cc2)cc1 | / | / | / | / | -7% | /
SMILES | KCNH2 3.1 inh | p53 reactivation | TRPV1 PAM | hERG WT inh | ClpP mod | TRPV1 ag
C=CCNC(=O)c1c(N)n(-c2cccc(S(N)(=O)=O)c2)c2nc3ccccc3nc12 | -14 | 2% | 4 | 0 | 14µM* | 1
CSc1ccc(CN2CCC(n3nccc3NC(=O)C3CCOC3)CC2)cc1 (configuration not stated) | -19 | 0% | 7 | 41 | 2% | -1
Cc1cc(S(=O)(=O)c2ccc(Cl)cc2)nc(S(=O)(=O)c2ccc(Cl)cc2)c1C#N | -73* | / | / | 2 | 4% | /
Cn1cc(Br)c(NC(=O)/C=C/C(=O)O)n1 | -122* | -13% | 29 | -6 | 0% | -2
COc1cccc(CCNC(=O)Cn2c(-c3cccs3)cc3ccccc32)c1 | / | / | / | / | 4% | /
Cc1ccc(/C=C/c2ccc(=O)n(Cc3ccc(Cl)cc3Cl)n2)cc1 | 2 | 5% | 4 | -5 | 3.2µM* | 3
Cc1ccc(S(=O)(=O)N(CC(=O)NC2CCCCCC2)c2ccccc2F)cc1 | 6 | -2% | -14 | -14 | -4% | ?
CCOC(=O)CNC(=O)CSc1nc2nc(C)c(Br)cc2[nH]1 | -5 | ? | 3 | -7 | -1% | -1
C[C@@H]1CN([C@@H](C)CO)C(=O)CCCn2cc(nn2)CO[C@H]1CN(C)S(=O)(=O)c1cccc(C#N)c1 | 4 | / | / | 1 | 2% | /
O=C(Nc1ccc(F)cc1)c1ccc2snnc2c1 | -24 | ? | -18 | -12 | / | 82*
O=C(c1ccc(-n2cccc2)cc1)N1CCN(Cc2ccccc2)CC1 | ? | 2% | -22 | -73* | -2% | 18
O=C(COc1ccccc1)Nc1ccc(-c2ccc(N3CCOCC3)nn2)cc1 | 0 | 28% | 9 | 0 | 16µM* | -4
CCOc1ccc2oc(=O)cc(C)c2c1 | -2 | 7% | 13 | -1 | 32µM* | -4
COc1cccc(-c2nc(SCC(=O)NC3CCCC3)c(-c3ccc(F)cc3)[nH]2)c1 | / | / | / | / | 35µM* | /
CCCCC(=O)Nc1ccc(C(=O)NNC(=O)c2ccco2)cc1 | -13 | -5% | 2 | -154* | -8% | 1
O=C(CCCOc1ccccc1)Nc1ccc(Br)cc1 | -38 | / | / | -10 | 1% | /
CCCNC(=O)c1ccc2c(c1)sc1nc(-c3ccc(C)cc3)cn12 | / | / | / | / | 32µM* | /
